G9a inh: qHTS Assay for Inhibitors of Histone Lysine Methyltransferase G9a; Histone-lysine N-methyltransferase EHMT2 (Homo sapiens), Q96KQ7; G9a H3K9 monomethylation, AlphaScreen, 2 h; Potency, µM (series often up to 102 µM), usual class: inhibitors; hit rate 8.8% among 350,000; AID 504332, 2011; further: nearly all actives have a fitted effect of over 75% in size
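Signal arises when biotinylated H3K9 peptide, once monomethylated, bridges streptavidin donor and antibody-captured acceptor beads. Enzyme at 20 nM was preincubated 15 min with test compounds; peptide 500 nM and SAM 20 uM then reacted for 2 h.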
HP1b binding inh: HTS for Inhibitors of HP1-beta Chromodomain Interactions with Methylated Histone Tails. Chromobox protein homolog 1 (Homo sapiens), P83916. AlphaScreen HP1-beta / biotin-H3K9me3 peptide binding. Potency, µM (titrated, usually from 114 µM), most hits filed as inhibitors. hit rate 0.56% among 390,000. AID 540317, 2011; further: nearly all actives have a fitted effect of over 70% in size
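HP1-beta protein (50 nM final) preincubated 30 min at room temperature with biotinylated H3(1-18)K9me3 peptide (50 nM) in PBS pH 7.4, 0.01% Tween-20, then compound added for 30 min. AlphaScreen streptavidin donor/nickel chelate acceptor beads (10 ug/mL final), 30 min dark, luminescence read.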
JMJD2A Tudor inh: qHTS Assay for Inhibitors of JMJD2A-Tudor Domain; AlphaScreen JMJD2A-Tudor / H3K4me3 peptide binding; Potency, µM (highest dose often 114 µM), actives largely listed as inhibitors; hit rate 4.4% among 390,000; AID 504339, 2011; further: nearly all actives have a fitted effect of over 50% in size
BAZ2B block: qHTS Assay for Inhibitors of BAZ2B; hit rate 4.4% among 360,000; Potency, µM (highest dose often 114 µM), most hits filed as inhibitors; AlphaScreen BAZ2B-H3K14Ac peptide displacement; Bromodomain adjacent to zinc finger domain protein 2B (Homo sapiens), Q9UIF8; further: nearly all actives have a fitted effect of over 60% in size
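Protein-peptide AlphaScreen: BAZ2B 50 nM, b-H3K14Ac 50 nM, 1x PBS pH 7.4 + 0.01% Tween-20. Preincubation 30 min RT; cpd 30 min RT (top 110 uM); beads 20 min RT, light-protected.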
GLS inh: qHTS for Inhibitors of Glutaminase (GLS). GLS enzymatic activity, qHTS titration. Potency, µM (highest dose often 45.5 µM), actives largely listed as inhibitors. hit rate 0.21% among 410,000
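Assay buffer: 45 mM KH2PO4 pH 8.2, 0.02% Tween-20. hKGA acts on L-glutamine (1 mM solution added); product glutamate is reported by an oxidase/peroxidase Amplex Red coupling, with fluorescence taken at baseline and 30 min.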
Each line names hits and unclear results; the compound was inactive in the other large screens. A selection: hits, their analogues and other compounds. The true share with any hit is near 10%. The call rests on the fitted dose curve; in most records, active means well fitted curve in the direction sought with a large enough effect; inconclusive means small, poorly fitted or top-dose-only effect, or another doubt; inactive means no such curve, though single readings can be large; an effect the other way counts as inactive or inconclusive.

CCCC(=O)Nc1ccc(NC(=O)Cc2ccccc2)cn1	none
Cc1ccc(CN2CCNC(=O)C2CC(=O)O)o1 (centres undefined)	G9a inh 50µM
CN(C)C(=O)CN(C)S(=O)(=O)c1ccc(Cl)cc1	none
CC(=O)c1ccccc1OCC(O)CN1CCN(c2ccccn2)CC1 (centres undefined)	none (no result: G9a inh)
CN(C)c1ccc(N=Nc2ccc3ncccc3c2)cc1	HP1b binding inh inconclusive, JMJD2A Tudor inh 3.2µM (no result: G9a inh, BAZ2B block)
COc1ccc(N2C(=O)C(Cl)=C(Nc3ccccc3OC)C2=O)cc1	G9a inh 45µM, JMJD2A Tudor inh inconclusive, BAZ2B block inconclusive
N#CCC(=O)Nc1ccc(C(=O)OCC(=O)NC(=O)Nc2ccc3c(c2)OCCO3)cc1	none (no result: G9a inh, BAZ2B block)
CCOc1ccc(OCc2ccc(C(=O)N/N=C(\C)c3ccccn3)cc2)cc1	BAZ2B block inconclusive
COc1ccc(C(=O)OC(C(=O)c2ccc(C)cc2)c2ccccc2)cc1 (centres undefined)	G9a inh inconclusive
Cc1cc(C)cc(NC(=S)/C(=C(\[O-])c2ccc(Cl)s2)[n+]2cccc(C)c2)c1	G9a inh 45µM, HP1b binding inh inconclusive, JMJD2A Tudor inh 50µM, BAZ2B block 40µM
O=C(NC(=S)Nc1ccccc1[N+](=O)[O-])c1cncc(Br)c1	G9a inh 45µM
O=C(NCCC(=O)N1CCN(C(=O)c2ccco2)CC1)c1ccccc1Cl	none (no result: G9a inh, BAZ2B block)
Nc1ccc(C(=O)Nc2ccc3c(O)cc(S(=O)(=O)O)cc3c2)cc1	JMJD2A Tudor inh 56µM, GLS inh 6.3µM (no result: G9a inh, BAZ2B block)
CCOC(=O)N1CCN(C2CCCN(C(=O)c3ccccc3C(F)(F)F)C2)CC1 (centres undefined)	G9a inh 71µM
COc1ccc2c(c1)sc(=N)n2C	G9a inh 20µM
O=C(COC(=O)c1cc([N+](=O)[O-])ccc1N1CCOCC1)Nc1c(Cl)cccc1Cl	BAZ2B block inconclusive
Cc1ccc(C)c(OCCSc2nc3ccccc3n2CC(=O)N2CCOCC2)c1	G9a inh inconclusive, BAZ2B block inconclusive
Cc1c(C(=O)NCc2ccc(Cl)cc2)sc2nc3n(c(=O)c12)CCC3	JMJD2A Tudor inh inconclusive
O=C(O)CCn1c(=O)sc2ccccc21	none
CCn1ccnc1CN(C)Cc1cn(-c2ccccc2)nc1-c1ccc(OC)cc1F	G9a inh inconclusive, JMJD2A Tudor inh 40µM
Cc1ccc(C)n1-c1sc2c(c1C(=O)O)CCCC2	G9a inh 44.7µM, HP1b binding inh inconclusive, JMJD2A Tudor inh 22.4µM, BAZ2B block inconclusive
COc1ccc(C(=O)n2nc(-c3ccco3)nc2N)cc1OC	G9a inh inconclusive
Oc1ccc2ccccc2c1CN1CCCC1	G9a inh 6.3µM
CCOC(=O)c1c(C)n(C)c2cc(Br)c(O)c(O)c12	G9a inh 0.35µM, HP1b binding inh inconclusive, JMJD2A Tudor inh 10µM
COc1ccccc1NC(=O)Cn1c(O)c(N=NC(=O)c2ccccc2O)c2ccccc21	G9a inh 45µM, BAZ2B block 56µM
CC(=O)Nc1nc(-c2ccc3c(c2)CCN3C(=O)C2CC2)c(C)s1	G9a inh inconclusive
C=CCN(CC=C)C(=O)c1c(OC)cccc1OC	none
CC(=O)c1cccc(NC(=O)CN2C=NS(=O)(=O)c3ccc(C)cc32)c1	none
O=C(Cc1ccccc1)c1nc2ccccc2s1	G9a inh inconclusive, HP1b binding inh inconclusive, JMJD2A Tudor inh inconclusive, BAZ2B block 71µM
CCC(C)(C)NC(=O)c1cccc(NC(=O)C(C)C)c1	JMJD2A Tudor inh 40µM (no result: G9a inh)
COc1ccc(NC(=O)Cn2nc(Cc3cccnc3)c3ccccc3c2=O)c(OC)c1	none (no result: G9a inh)
CN1CCc2cccc3c2[C@H]1Cc1ccc(O)c(O)c1-3	G9a inh 1.4µM, HP1b binding inh 14µM, JMJD2A Tudor inh 8.9µM, BAZ2B block inconclusive, GLS inh inconclusive
COC(=O)c1cc(Br)cn1S(=O)(=O)c1ccccc1	none
CC1=C(C(=O)Nc2ccccc2)C(c2ccncc2)C(C#N)=C(SCC(=O)NC(C)C)N1 (centres undefined)	G9a inh 11µM
CN1C(CCl)Nc2cc(Cl)c(S(N)(=O)=O)cc2S1(=O)=O (centres undefined)	none (no result: BAZ2B block)
COc1ccc(-c2ocnc2C(=O)N2CCN(C(=O)C(c3ccccc3)c3ccccc3)CC2)cc1	G9a inh 50.1µM
O=C(O)/C=C/c1ccc(S(=O)(=O)NCc2ccco2)cc1	none (no result: BAZ2B block)
CC(=O)Oc1cc(C(=O)OCC(=O)NC23CC4CC(CC(C4)C2)C3)cc(OC(C)=O)c1OC(C)=O	HP1b binding inh inconclusive, JMJD2A Tudor inh 3.55µM (no result: G9a inh, BAZ2B block)
C(=N\N1CCN(Cc2cccc3ccccc23)CC1)/c1cccs1	G9a inh 50.1µM, HP1b binding inh inconclusive, JMJD2A Tudor inh 39.8µM, BAZ2B block 12.6µM
Cc1cccc(C(=O)NC(=S)Nc2ccccc2C(F)(F)F)c1	JMJD2A Tudor inh inconclusive
O=c1/c(=C/c2ccc(O)cc2)sc2nc3cc(Br)cnc3n12	G9a inh 10µM (no result: HP1b binding inh, JMJD2A Tudor inh, GLS inh)
CCCCNC(=O)CCC(=O)Nc1ncc(-c2ccc(C)cc2)n1C	JMJD2A Tudor inh inconclusive, BAZ2B block inconclusive
Cc1cc(C)c(NC(=O)CNC(=O)[C@@H]2CCCN2C(=O)c2cccs2)c(C)c1	none
Cc1cc(NS(=O)(=O)c2ccc(NC(=O)CCCC(=O)O)cc2)nc(C)n1	none
Fc1cc2[nH]c(=S)[nH]c2c(Br)c1N1CCSCC1	G9a inh 10µM, HP1b binding inh inconclusive
CN1CCN(c2ccc(-c3cccc(NC(=O)COc4ccc(Cl)cc4)c3)nn2)CC1	G9a inh 50µM
Oc1ccc(/C=N/N2CCN(C3c4ccccc4-c4ccccc43)CC2)cc1O	HP1b binding inh 50µM, JMJD2A Tudor inh 40µM, BAZ2B block 40µM, GLS inh 11µM (no result: G9a inh)
Cc1c(NC(=S)NC(=O)c2cccc3ccccc23)cccc1C(=O)O	none
O=C(CCN1CCOCC1)N/N=C/c1cc(Br)cc(Br)c1O	JMJD2A Tudor inh inconclusive, BAZ2B block 56µM (no result: G9a inh)
CC(=O)c1cc(-c2ccccc2)n(CCC(=O)NCc2cccs2)c1C	BAZ2B block 50µM
Cc1cc2ccccn2c1C(=O)c1nc(NCc2ccco2)ncc1Cl	G9a inh inconclusive, JMJD2A Tudor inh inconclusive, BAZ2B block inconclusive
COc1ccccc1CN1C[C@@H]2C[C@@H](c3cccc(C)n3)N3CCC[C@@]23C1=O	none (no result: G9a inh)
Cc1cccc(-n2c(O)c(C=Nc3ccc(O)cc3)c3ccccc3c2=O)n1	G9a inh 50µM, BAZ2B block inconclusive

Screens: PubChem BioAssay, National Center for Advancing Translational Sciences (NCATS)
